Results taken from PubChem BioAssay (NCATS).
Several values for one entry are separate records, joined by “and”; a condition that tells them apart may be missing. Equal values may be shown once. Inconclusive results are not listed. Unmarked numbers belong to inactive results. Calls come from the whole dose curve; as a rule, active = well fitted inhibition curve with a large enough effect; inconclusive = small, poorly fitted or top-dose-only effect; inactive = flat fitted curve, though single readings scatter.

Experiment: Drug repurposing screens with cells derived from glioblastoma tumor samples (AID 1345199); note: nearly all actives have a fitted effect of over 40% in size
Conditions: GBM patient neurospheres viability, ATP luminescence, 48 h; at 20 µM (top of the series); tumour line C
Procedure, shortened: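 Primary testing used CD133+ neurospheres from four GBM patients, seven concentrations, 48 h exposure and ATP-based viability; confirmation added three slower-growing patient lines.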
% is set by controls: 0 for no effect and ±100 for the full control effect.

SMILES | activity, negative = cell killing [%]
CS(=O)(=O)c1ccc([C@@H](O)[C@@H](CF)NC(=O)C(Cl)Cl)cc1 | -23.2
OCCN1CCN(CCCN2c3ccccc3Sc3ccc(Cl)cc32)CC1 | -18
CNCCCC1c2ccccc2C=Cc2ccccc21 | 3.37

Same assay, conditions: GBM patient neurospheres viability, ATP luminescence, 48 h; at 45.9 µM (top of the series); tumour line B

SMILES | activity, negative = cell killing
CCOc1nc2cccc(C(=O)O)c2n1Cc1ccc(-c2ccccc2-c2nn[nH]n2)cc1 | 5.1%
CC(=O)Oc1ccc(C2(c3ccc(OC(C)=O)cc3)C(=O)Nc3ccccc32)cc1 | 0.963% and -11%
NC1[C@H]2CN(c3nc4c(cc3F)c(=O)c(C(=O)O)cn4-c3ccc(F)cc3F)C[C@@H]12 (stereo not given in full) | -29.1%
CC(C)(C)NCC(O)COc1ccc(NC(=O)NC2CCCCC2)cc1 (stereo not given) | -25.7%
CCN(CC)CCSC(=O)C(c1ccccc1)c1ccccc1 | -17.9% and -28.9%
CC(=O)OCC(=O)[C@@]1(O)CC[C@H]2[C@@H]3CCC4=CC(=O)CC[C@]4(C)[C@H]3C(=O)C[C@@]21C | -22%
CN1CCC[C@@H]1Cc1c[nH]c2ccc(CCS(=O)(=O)c3ccccc3)cc12 | -21.2%
C[C@H]1O[C@@H](n2cc(F)c(=O)[nH]c2=O)[C@H](O)[C@@H]1O | -19.9%
NC(=O)c1ncn([C@@H]2O[C@H](CO)[C@@H](O)[C@H]2O)n1 | -11%

Same assay, conditions: GBM patient neurospheres viability, ATP luminescence, 48 h; at 45.9 µM (top of the series); tumour line D

SMILES | activity, negative = cell killing
CC(=O)Oc1ccc(C2(c3ccc(OC(C)=O)cc3)C(=O)Nc3ccccc32)cc1 | -19.5% and -4.76%
Oc1cn2c(n1)Nc1ccc(Cl)c(Cl)c1C2 | -7.52%
C[C@H]1O[C@@H](n2cc(F)c(=O)[nH]c2=O)[C@H](O)[C@@H]1O | -17.4%
NC(=O)c1ncn([C@@H]2O[C@H](CO)[C@@H](O)[C@H]2O)n1 | -8.98%

Same assay, conditions: GBM patient neurospheres viability, ATP luminescence, 48 h; at 46.1 µM (top of the series); tumour line C

SMILES | activity, negative = cell killing
CN(C)CCCN1c2ccccc2Sc2ccc(Cl)cc21 | -4.19%
CC(=O)Oc1ccc(C2(c3ccc(OC(C)=O)cc3)C(=O)Nc3ccccc32)cc1 | -13% and -13.5%
CNCCC(Oc1ccc(C(F)(F)F)cc1)c1ccccc1 (stereo not given) | -4.69%
CN(C)CCCN1c2ccccc2CCc2ccccc21 | -2.23%
CSc1ccc2c(c1)N(CCC1CCCCN1C)c1ccccc1S2 (stereo not given) | -0.209%
CCN(CC)CCNC(=O)c1c(C)[nH]c(/C=C2\C(=O)Nc3ccc(F)cc32)c1C | 3.12%
Oc1cn2c(n1)Nc1ccc(Cl)c(Cl)c1C2 | -8.47% and 1.08%
C[C@H]1O[C@@H](n2cc(F)c(=O)[nH]c2=O)[C@H](O)[C@@H]1O | 3.86%
NC(=O)c1ncn([C@@H]2O[C@H](CO)[C@@H](O)[C@H]2O)n1 | -10.2%
